# Screening data deposited in PubChem by National Center for Advancing Translational Sciences (NCATS).
# This is a sample that favours compounds with a hit; in the whole collection about 8% have one here.
# KB-3-1 tox = kills parental KB-3-1 adenocarcinoma cells; KB-3-1 viability, CellTiter-Glo ATP luminescence, 72 h; Potency, µM (top dose mostly 46.1 µM), usual class: cytotoxic; hit rate 1.4% among 400,000; AID 1347075; also: % is scaled to controls: 0 for no effect and ±100 for the full control effect; nearly all actives have a fitted effect of over 60% in size
#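 72 h, 37 °C compound treatment of KB-3-1 parental cells; CellTiter-Glo added, 10 min, luminescence read. Data corrected against DMSO-only plates and normalized before curve fitting.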
# HT1080NT lethal = kills 2HG-producing HT-1080-NT fibrosarcoma cells; HT-1080-NT fibrosarcoma viability, CellTiter-Glo ATP luminescence, 48 h; Potency, µM (series often up to 46.1 µM), inactives show at the top dose activity, negative = less viability, actives largely listed as cytotoxic; hit rate 1.6% among 360,000; AID 686970;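 also: NT is the 2HG producing partner of a matched IDH1 knockdown line; 0% = DMSO-treated cells and -100% = media-only wells without cells; nearly all actives have a fitted effect of over 55% in size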
#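 Compounds were tested in concentration-response format on HT-1080-NT cells for 48 hours at 37 degrees C. Cell viability came from CellTiter-Glo luminescence; curves were classified by r2, response magnitude and activity.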
# MCF10A rereplic = induces DNA re-replication in MCF 10a normal breast cells | Potency, µM (top dose mostly 46.1 µM), for inactives: top-dose activity, positive = re-replication, hits mostly activators | AID 624296 | MCF 10A DNA re-replication, Hoechst nuclear intensity, 48 h | hit rate 2.9% among 350,000; also: % of control where 0% means no effect; nearly all actives have a fitted effect of over 50% in size
# SW480 rereplic = inducers of DNA re-replication in SW480 colon cancer cells; Potency, µM (doses to about 46.1 µM), for inactives: top-dose re-replication activation, usual class: activators; hit rate 1.8% among 340,000; SW480 DNA re-replication, Hoechst DNA content imaging, 48 h; also: % of control where 0% means no effect; nearly all actives have a fitted effect of over 55% in size
#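 Image-based read-out: total Hoechst fluorescence of nuclei (405 nm excitation, 500-530 nm emission), with hits raising the fraction of high-intensity nuclei. SW480 colon cells incubated 48 hr with compounds at 37 C.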
# KB-V1 cytotox = kills drug-selected multidrug resistant KB-V1 cells. KB-V1 MDR cells viability, CellTiter-Glo, 72 h. hit rate 3.4% among 400,000. Potency, µM (top dose mostly 46.1 µM), actives largely listed as cytotoxic; also: % is scaled to controls: 0 for no effect and ±100 for the full control effect; nearly all actives have a fitted effect of over 60% in size
#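 KB-V1, DMEM (no phenol red) + 10% FBS; cpd pin-transferred, titration series; 72 h, 37 degrees C; CellTiter-Glo, luminescence. Data normalized, curve-fit.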
# HT1080 IDH1KD tx = toxicity to HT-1080 IDH1 knockdown cells (counter line); HT-1080 IDH1 knockdown viability, ATP luminescence, 48 h; Potency, µM (doses to about 46.1 µM), for inactives: top-dose activity, negative = toxicity, usual class: cytotoxic; hit rate 2% among 360,000;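 also: 0% = DMSO wells and -100% = cell-free medium wells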
#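 Knockdown cells (IDH1KD HT-1080) received compounds 2 h after plating at 750 cells/well and were kept 48 h at 37 °C in 5% FBS RPMI. A CellTiter-Glo luminescence read gave % activity for curve fitting.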
# * marks the source's active call; other numbers are inactive results; i = inactive; ? = inconclusive; . = no result given; ! = not confirmed by another sample; [ ] = remark or other dose. Calls follow the shape of the dose curve; as a rule, active = well fitted curve in the direction sought with a large enough effect; inconclusive = small, poorly fitted or top-dose-only effect, or another doubt; inactive = no such curve, though single readings can be large; an effect the other way counts as inactive or inconclusive. Potency is read from the fitted curve at half-maximal effect.
SMILES,KB-3-1 tox,HT1080NT lethal,MCF10A rereplic,SW480 rereplic,KB-V1 cytotox,HT1080 IDH1KD tx
O=C(NN=Cc1ccc(F)cc1)C1CC1,i,-3%,6%,-7%,i,3%
Clc1ccc(-n2ncc3c(N4CCCCCC4)ncnc32)cc1,i,10%,4%,-2%,i,7%
Cc1c(C(=O)Nc2ccc(F)c(F)c2)oc2ccc(S(=O)(=O)N3CCCCC3)cc12,i,13%,?,-7%,7.3µM*!,-9%
CCCC(CC)Sc1nc2c([nH]1)c(=S)n(C)c(=O)n2C (centres undefined),?,4%,?,?,3.7µM*,-12%
COc1ccc(C(=O)CSc2nnc(-c3ccccn3)n2Cc2ccco2)cc1,i,6%,9%,-1%,18µM*,3%
CCOP(=O)(OCC)C(NC(=O)Nc1cccc(Cl)c1)C(N)=O (centres undefined),i,3%,2%,1.5µM*,?,-1%
CCCCNC(=S)NNC(=O)c1ccncc1,i,9%,-20%,-16%,i,14%
CCC1=NN(C(=O)Cc2ccc(OC)cc2)C(O)(C(F)(F)F)C1 (centres undefined),i,-29%,2%,-3%,i,?
O=C(NCCCn1ccnc1)c1cccc(Br)c1,i,11%,-5%,26µM*,i,10%
Cc1nc(C)c(-c2csc(Nc3cccc(O)c3)n2)s1,i,?,-10%,-1%,?,?
CC1CCc2cccc3c2N1c1cc(C#N)c(C#N)cc1O3 (centres undefined),7.3µM*,10%[9.24 µM],?,21%,?,-1%
CCOC(=O)c1c(C)[nH]c(C(=O)CSc2nnc(-c3cccs3)n2Cc2ccccc2)c1C,i,-25%,?,?,2.3µM*,?
Cc1ccc(-c2nnn3c2nc(NCCc2ccccc2)c2ccccc23)cc1,i,.,.,.,i,.
COc1ccc(-c2nnc(SC(C)C(=O)Nc3nccs3)n2Cc2ccccc2)cc1OC (centres undefined),i,-5%,10%,-5%,i,-19%
Oc1ccc(Br)c(CN2CCN(c3ncc(Cc4ccccc4)cn3)CC2)c1,21µM*,?,.,.,18µM*,?
COc1ccc(NC(=O)CN(C)C(=O)c2ccc(S(=O)(=O)N3CCOCC3)cc2)cc1,i,-1%,.,.,?,1%
Cc1ccc(OCC(=O)OC2=C(C(=O)c3ccccc3)N(C)S(=O)(=O)c3ccccc32)cc1,i,.,.,.,?,.
COc1ccc(NC(=O)c2cc(C)on2)cc1OC,i,8%,0%,-12%,i,-4%
COc1ccc(NC(=O)c2cc(-c3ccc(F)cc3)no2)cc1OC,i,.,.,.,?,.
S=C1NCCN1CC1CCN(CCC23CC4CC(CC(C4)C2)C3)CC1,i,-2%,?,12%,i,-2%
Cc1cccc(NC(=O)c2ccc(N3CCCCC3)c([N+](=O)[O-])c2)n1,?,-10%,10µM*,-5%,5.2µM*,-5%
Cc1ccc(C)c(N2CCN(C(=O)CCS(=O)(=O)c3ccc4c(c3)CC(=O)N4C)CC2)c1,i,.,.,.,i,.
CC(C)c1ccc(S(=O)(=O)N2CCC(n3c(C(F)(F)F)nc4cccnc43)CC2)cc1,i,.,.,.,i,.
CCN(CC(=O)Nc1cc(Cl)ccc1C)C(=O)C1CC(=O)N(Cc2ccccc2)C1 (centres undefined),i,-4%,?,0.16µM*,i,-7%
O=C(c1ccccc1C(=O)N1CCN(c2ccc(F)cc2)CC1)N1CCN(c2ccc(F)cc2)CC1,i,-7%,-15%,4%,9.2µM*,-11%
SMILES,KB-3-1 tox,HT1080NT lethal,MCF10A rereplic,SW480 rereplic,KB-V1 cytotox,HT1080 IDH1KD tx
CCOc1ccc(NC(=O)CC(C)S(=O)(=O)c2ccc3c(c2)NC(=O)CO3)cc1 (centres undefined),i,-2%,1%,?,?,1%
CNc1c(Br)cc(/C=C2\C=C(C(O)c3cc(Br)c(NC)c(Br)c3)c3ccccc32)cc1Br (centres undefined),i,.,.,.,i,.
O=C(N/N=C/c1ccc2ncccc2c1)c1cc(-c2cccs2)nc2ccccc12,?,27%,5.8µM*,12%,?,0%
O=C(NCc1cccnc1)c1ccc([N+](=O)[O-])o1,i,?,15µM*,2.9µM*,23µM*,?
C=CCn1c(SCC(=O)N(CC)C2CCS(=O)(=O)C2)nc2scc(-c3ccccc3)c2c1=O (centres undefined),i,2%,?,-4%,10µM*,6%
O=C(Nc1nc(-c2ccc3c(c2)OCCO3)cs1)c1ccc(S(=O)(=O)N2CCCCC2)cc1,?,?,2%,12%,8.2µM*,-10%
CCN1C(=O)c2cccc3c(S(=O)(=O)NCc4ccco4)ccc1c23,i,-2%,12µM*,?,i,?
